Among the data in PubChem BioAssay (Tox21) are Potency values, retold here.

A short description of experiment [1]: Nuclear factor erythroid 2-related factor 2/antioxidant responsive element (Nrf2/ARE) small molecule agonists: qHTS cell viability counter screen in human keratinocytes (AID 1919968; active = well fitted curve in the direction sought with a large enough effect in the repeat runs; an effect the other way counts as inactive or inconclusive; also: nearly all actives have a fitted effect of over 55% in size; also: potency is read from the fitted curve at half-maximal effect). Summed up:
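Seed 1,500 KeratinoSens cells per well, then incubate 5 h at 37 C/5% CO2. Add compounds in DMSO and incubate 23 h. Add CellTiter-Fluor, wait 1 h and read fluorescence.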
(In qHTS, concentration-response curves come from the screen itself.)

The nature of experiment [2]: Nuclear factor erythroid 2-related factor 2/antioxidant responsive element (Nrf2/ARE) small molecule agonists: luciferase reporter gene qHTS assay in human keratinocytes (AID 1919969; also: nearly all actives have a fitted effect of over 35% in size; also: potency is read from the fitted curve at half-maximal effect). (A reporter such as luciferase makes a cellular process visible.)
Experiment [3] deals with Gonadotropin-releasing hormone receptor (Homo sapiens) (UniProt P30968). Nature of the experiment: Human gonadotropin-releasing hormone receptor (GnRHR) small molecule agonists, calcium flux assay in GnRHR-HEK293 cells (AID 1920063). Also: nearly all actives have a fitted effect of over 35% in size. Also: potency is read from the fitted curve at half-maximal effect. In a few lines:
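Cells: HEK293 stably expressing human GnRHR. Steps: overnight (18 h) culture, 1 h calcium dye loading at 37 C, compound addition, kinetic fluorescence read at 480/540 nm. Each compound tested at 15 concentrations in triplicate.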
(In general: Calcium assays in cells follow changes in intracellular calcium, usually with a dye or a luminescent sensor.)

The nature of experiment [4]: p53 small molecule agonists, cell-based qHTS assay with human liver microsomes (AID 1963577). In a few lines: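 p53RE-bla reporter cells were pre-incubated 5 h at 37 C, then treated with compounds plus human liver microsomes (0.5 mg/mL final) and NADPH (0.5 mg/mL final) for 16 h at 37 C. Beta-lactamase activity was read by LiveBLAzer fluorescence after 2 h at room temperature.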

The nature of experiment [5]: p53 small molecule agonists, cell-based qHTS assay with rat liver microsomes (AID 1963578). Summed up: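 p53RE-bla cells were exposed to compounds together with rat liver microsomes (0.5 mg/mL final) and NADPH (0.5 mg/mL final) for 16 h at 37 C, then read by LiveBLAzer beta-lactamase fluorescence after 2 h at room temperature.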
Experiment [6] is described as follows: p53 small molecule agonists, cell-based qHTS assay with human liver microsomes: qHTS cell viability counter screen (AID 1963579). Also: nearly all actives have a fitted effect of over 45% in size. In a few lines: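 p53RE-bla cells (4,000/well) were pre-incubated 5 h at 37 C, then given compounds in DMSO plus human liver microsomes (0.5 mg/mL final) and NADPH (0.5 mg/mL final) for 16 h at 37 C. Viability was read by CellTiter-Glo luminescence.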

Experiment [7] in a line: p53 small molecule agonists, cell-based qHTS assay with rat liver microsomes: qHTS cell viability counter screen (AID 1963580). Also: nearly all actives have a fitted effect of over 45% in size. Summed up:
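Viability is assessed in parallel with the p53 reporter read: HCT-116 p53RE-bla cells receive compounds plus rat microsomes and NADPH (0.5 mg/mL final apiece), incubate 16 h at 37 C, and then CellTiter-Glo luminescence is recorded.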

Experiment [8] in a line: p53 small molecule agonists, cell-based qHTS assay: qHTS cell viability counter screen (AID 1963581). Also: nearly all actives have a fitted effect of over 45% in size. Also: potency is read from the fitted curve at half-maximal effect. In a few lines: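 Cells: HCT-116 with p53 response element-driven beta-lactamase. Treatment: 16 h, 37 C, compounds in DMSO. Read: CellTiter-Glo luminescence after 30 min RT.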
The nature of experiment [9]: p53 small molecule agonists, cell-based qHTS assay (AID 1963582; active = well fitted activation curve with a large enough effect in the signal ratio in the repeat runs, not every such curve was filed as active; the % refers to the signal ratio). Summed up:
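Quantitative HTS in p53RE-bla cells: after a 5 h settling period, compounds delivered in DMSO were left on cells for 16 h at 37 C, and reporter induction was measured as fluorescence following 2 h substrate loading.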

Experiment [10] addresses 5-hydroxytryptamine receptor 2A (Homo sapiens) (UniProt P28223). Put plainly: 5-hydroxytryptamine receptor 2A (HTR2A) small molecule agonists, cell-based qHTS assay (AID 1963587). Also: nearly all actives have a fitted effect of over 30% in size. Also: potency is read from the fitted curve at half-maximal effect. In a few lines: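 CHO cells stably expressing human HTR2A, plated 18 h, loaded with calcium dye 1 h at 37 C. Agonist mode: compounds added and intracellular calcium fluorescence recorded kinetically for 2 min at 1 sec intervals.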

The target of experiment [11] is Muscarinic acetylcholine receptor M1 (Homo sapiens) (UniProt P11229). Put plainly: Cholinergic receptor muscarinic 1 (CHRM1) small molecule antagonists, cell-based qHTS assay (AID 1963588). Also: nearly all actives have a fitted effect of over 40% in size. Also: potency is read from the fitted curve at half-maximal effect. In a few lines: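 CHRM1-CHO calcium-flux assay, antagonist mode. Cells were seeded 18 h, dye-loaded 1 h at 37 C and given compound for 5 min at RT, then acetylcholine was added at 50nM. FDSS fluorescence was read 3 min; 15 concentrations, three runs.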

A short description of experiment [12]: cAMP Responsive Elements (CRE) small molecule antagonists, cell-based qHTS assay (AID 1963591; active = well fitted inhibition curve with a large enough effect in the signal ratio in the repeat runs, not every such curve was filed as active; the % refers to the signal ratio; also: potency is read from the fitted curve at half-maximal effect). In a few lines: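 Antagonist mode: test compounds are co-incubated with the adenylyl cyclase activator NKH477 (0.25 uM final) on CRE-bla HEK293T cells for 3 h at 37 °C, followed by LiveBLAzer substrate loading.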
Experiment [13] addresses Beta-2 adrenergic receptor (Homo sapiens) (UniProt P07550). Nature of the experiment: Adrenergic beta2 receptor (ADRB2) small molecule antagonists, cell-based qHTS assay (AID 1963592). Also: nearly all actives have a fitted effect of over 50% in size. Also: potency is read from the fitted curve at half-maximal effect. In a few lines:
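Cells (CHO, stable ADRB2 overexpression) incubated 18-20hr at 37C; compounds added from DMSO; agonist mix (1nM isoproterenol, 100uM IBMX, 25uM Ro-20-1724) added; 0.5hr RT; d2-cAMP and anti-cAMP-cryptate added; 1hr RT; 665/615 nm read.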

Experiment [14] addresses D(2) dopamine receptor (Homo sapiens) (UniProt P14416). Put plainly: Dopamine D2 receptor (DRD2) small molecule agonists, cell-based qHTS assay (AID 1963594). Also: nearly all actives have a fitted effect of over 35% in size. In a few lines: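 HEK293 cells stably expressing human DRD2, pre-treated with PDE inhibitor Ro20-1724 (0.1 mM final) and compound 10 min at room temperature, then stimulated with NKH477 (200nM […]) for 30 min. cAMP read by HTRF (665/620 nm).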

The nature of experiment [15]: G protein-coupled receptor (GPCR) small molecule agonists, calcium flux assay: HEK293 wild type cell line counter screen (AID 1920065). Summed up: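 Counter-screen of the Tox21 10K library for non-specific calcium release: dye-loaded cells received compounds in DMSO and were monitored by kinetic fluorescence (480/540 nm, 3 min). Fifteen concentrations, run in triplicate.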

The target of experiment [16] is 5-hydroxytryptamine receptor 2A (Homo sapiens) (UniProt P28223). Nature of the experiment: 5-hydroxytryptamine receptor 2A (HTR2A) small molecule antagonists, cell-based qHTS assay (AID 1963586). Also: nearly all actives have a fitted effect of over 45% in size. Summed up:
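Antagonist-mode intracellular calcium assay: DOI (4 nM) added after 5 min compound pre-incubation at room temperature to dye-loaded HTR2A-CHO cells. Fluorescence followed for 3 min, sampled every second.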

Experiment [17] has as its target Muscarinic acetylcholine receptor M1 (Homo sapiens) (UniProt P11229). Put plainly: Cholinergic receptor muscarinic 1 (CHRM1) small molecule agonists, cell-based qHTS assay (AID 1963589). Also: nearly all actives have a fitted effect of over 35% in size. Also: potency is read from the fitted curve at half-maximal effect. In a few lines: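 Agonist-mode qHTS in CHO cells stably carrying human muscarinic M1. Intracellular calcium is tracked by fluorescence every second after compound transfer; each compound runs at 15 concentrations in three independent runs.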

In experiment [18] the target is D(2) dopamine receptor (Homo sapiens) (UniProt P14416). Put plainly: Dopamine D2 receptor (DRD2) small molecule antagonists, cell-based qHTS assay (AID 1963595; active = well fitted inhibition curve with a large enough effect in the signal ratio in the repeat runs, with a control signal flat; the % refers to the signal ratio; also: potency is read from the fitted curve at half-maximal effect). In a few lines:
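Cells were plated and grown for 24 h at 37 °C. Ro20-1724 (0.1 mM final) went in first, then compound for 10 min. NKH477 (200 nM) with quinpirole (12 nM) followed for 30 min at RT, then HTRF detection reagents for 1 h.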

Experiment [19] deals with KiSS-1 receptor (Homo sapiens) (UniProt Q969F8). Nature of the experiment: Human kisspeptin (KISS1R) small molecule agonists, calcium flux assay in KISS1R-HEK293 cells (AID 1920064; active = well fitted curve in the direction sought with a large enough effect in the repeat runs; an effect the other way counts as inactive or inconclusive). In a few lines:
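Cells plated and incubated 18 h; dye added, 1 h at 37 C; compounds in DMSO pinned in; signal read at 480/540 nm every second for 3 min. Each compound tested at 15 concentrations in triplicate.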

Experiment [20] is described as follows: cAMP Responsive Elements (CRE) small molecule agonists, cell-based qHTS assay (AID 1963590). In a few lines:
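Agonist mode qHTS in CRE-bla HEK 293T cells: compounds dosed from DMSO for 3 h at 37 C/5% CO2, followed by LiveBLAzer B/G FRET substrate for 2 h at room temperature.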

Each structure is given as a SMILES string. Unmarked numbers belong to inactive results. Inconclusive results are not listed. Calls of active or inactive are those of the source. Unless noted, calls follow the shape of the full dose curve.

Sequence of Beta-2 adrenergic receptor (Homo sapiens) (P07550 whole entry, looked up): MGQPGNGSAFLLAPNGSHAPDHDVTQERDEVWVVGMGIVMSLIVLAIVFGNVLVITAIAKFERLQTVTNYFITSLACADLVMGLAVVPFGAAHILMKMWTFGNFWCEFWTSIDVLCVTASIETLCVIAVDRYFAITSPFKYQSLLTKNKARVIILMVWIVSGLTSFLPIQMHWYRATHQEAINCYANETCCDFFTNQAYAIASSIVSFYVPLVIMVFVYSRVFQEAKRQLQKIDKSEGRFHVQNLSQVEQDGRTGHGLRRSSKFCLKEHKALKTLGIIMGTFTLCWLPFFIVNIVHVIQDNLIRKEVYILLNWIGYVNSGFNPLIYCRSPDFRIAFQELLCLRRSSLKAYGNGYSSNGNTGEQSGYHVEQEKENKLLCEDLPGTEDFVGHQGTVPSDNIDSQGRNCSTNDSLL
Sequence of KiSS-1 receptor (Homo sapiens) (Q969F8 whole entry, looked up): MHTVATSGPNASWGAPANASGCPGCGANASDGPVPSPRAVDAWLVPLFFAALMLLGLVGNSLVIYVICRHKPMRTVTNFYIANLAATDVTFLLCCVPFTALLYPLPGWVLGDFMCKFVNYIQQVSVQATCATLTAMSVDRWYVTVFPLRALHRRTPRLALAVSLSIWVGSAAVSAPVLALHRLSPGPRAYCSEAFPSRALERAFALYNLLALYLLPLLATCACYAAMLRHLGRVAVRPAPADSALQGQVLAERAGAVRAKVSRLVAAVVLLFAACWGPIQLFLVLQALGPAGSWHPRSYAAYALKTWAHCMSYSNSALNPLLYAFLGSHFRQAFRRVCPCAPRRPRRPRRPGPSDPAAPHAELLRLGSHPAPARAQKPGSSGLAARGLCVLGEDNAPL
Sequence of Gonadotropin-releasing hormone receptor (Homo sapiens) (P30968 whole entry, looked up): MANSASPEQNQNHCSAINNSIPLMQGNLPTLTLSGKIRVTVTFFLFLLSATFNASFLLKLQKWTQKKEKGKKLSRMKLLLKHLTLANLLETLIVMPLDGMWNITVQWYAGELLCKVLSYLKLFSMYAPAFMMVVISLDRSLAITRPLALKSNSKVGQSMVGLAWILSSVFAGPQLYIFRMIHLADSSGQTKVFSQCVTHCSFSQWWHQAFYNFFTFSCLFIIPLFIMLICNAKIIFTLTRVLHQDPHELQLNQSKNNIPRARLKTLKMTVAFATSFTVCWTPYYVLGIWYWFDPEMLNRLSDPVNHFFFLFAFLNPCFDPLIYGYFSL
Sequence of D(2) dopamine receptor (Homo sapiens) (P14416 whole entry, looked up): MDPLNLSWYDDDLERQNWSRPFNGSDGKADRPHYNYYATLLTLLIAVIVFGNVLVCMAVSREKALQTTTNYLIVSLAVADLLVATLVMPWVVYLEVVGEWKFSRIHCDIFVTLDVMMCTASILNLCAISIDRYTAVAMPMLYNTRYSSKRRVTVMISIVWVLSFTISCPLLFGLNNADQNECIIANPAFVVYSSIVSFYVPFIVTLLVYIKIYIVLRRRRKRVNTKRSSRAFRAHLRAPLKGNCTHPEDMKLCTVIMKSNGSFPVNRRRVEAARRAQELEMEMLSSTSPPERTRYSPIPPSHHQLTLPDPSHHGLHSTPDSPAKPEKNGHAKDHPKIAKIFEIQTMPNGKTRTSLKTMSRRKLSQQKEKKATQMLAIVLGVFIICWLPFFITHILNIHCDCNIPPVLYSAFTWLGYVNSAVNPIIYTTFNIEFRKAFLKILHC
Sequence of Muscarinic acetylcholine receptor M1 (Homo sapiens) (P11229 whole entry, looked up): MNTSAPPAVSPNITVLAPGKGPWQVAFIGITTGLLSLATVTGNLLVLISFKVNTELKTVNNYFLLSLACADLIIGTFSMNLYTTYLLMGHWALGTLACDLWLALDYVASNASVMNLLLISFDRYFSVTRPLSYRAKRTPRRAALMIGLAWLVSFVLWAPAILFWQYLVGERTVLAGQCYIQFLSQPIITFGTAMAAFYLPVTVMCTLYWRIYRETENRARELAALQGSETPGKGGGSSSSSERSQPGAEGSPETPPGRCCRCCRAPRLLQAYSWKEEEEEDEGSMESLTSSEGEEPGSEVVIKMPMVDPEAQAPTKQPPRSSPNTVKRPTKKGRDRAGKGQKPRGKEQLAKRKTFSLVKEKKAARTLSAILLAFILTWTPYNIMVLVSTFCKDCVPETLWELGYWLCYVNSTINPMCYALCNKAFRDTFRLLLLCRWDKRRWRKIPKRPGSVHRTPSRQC
Sequence of 5-hydroxytryptamine receptor 2A (Homo sapiens) (P28223 whole entry, looked up): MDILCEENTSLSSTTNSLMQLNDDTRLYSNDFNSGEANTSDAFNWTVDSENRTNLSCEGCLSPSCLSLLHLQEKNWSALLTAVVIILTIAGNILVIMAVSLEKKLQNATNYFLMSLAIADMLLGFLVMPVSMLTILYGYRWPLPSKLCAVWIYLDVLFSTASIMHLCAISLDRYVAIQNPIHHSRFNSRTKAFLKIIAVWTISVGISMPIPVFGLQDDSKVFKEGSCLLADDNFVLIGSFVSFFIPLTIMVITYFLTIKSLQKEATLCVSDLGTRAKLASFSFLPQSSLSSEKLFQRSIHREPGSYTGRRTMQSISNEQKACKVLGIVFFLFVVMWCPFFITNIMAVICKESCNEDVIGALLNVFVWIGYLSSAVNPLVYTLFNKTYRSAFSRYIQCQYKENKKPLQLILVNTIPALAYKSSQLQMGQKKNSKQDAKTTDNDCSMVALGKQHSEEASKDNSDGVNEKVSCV

For the compound `COc1cc(CC(C)N)cc2c1OCO2` (centres undefined), the Potency entry in experiment [1], in [2], in experiment [3], in experiment [4], in experiment [5] and in experiment [6] was “inactive” throughout. Moreover, the Potency entry in experiment [7], in [8], in experiment [9], in experiment [12] and in experiment [14] was “inactive” each time. For the same compound, the results for the Potency in experiment [10], in [11] and in experiment [13] were 1.44 µM (active), 15.6 µM (active) and 32 µM (active), respectively.

Take `CCCCN(CCCC)C(=S)[S-].CCCCN(CCCC)C(=S)[S-].[Zn+2]`: the Potency in [1] was 6.11 µM (active); in experiment [2], 1.93 µM (active); in experiment [3], 17.4 µM (active); in experiment [8] it was 25.7 µM (active); in experiment [17] it was 19.5 µM (active); in experiment [12] it was 21.7 µM (active). Besides, the Potency entry in experiment [15], in [6], in [16], in experiment [10], in experiment [13] and in [18] was “inactive” each time.

Take `CCN[C@@H](C)Cc1cccc(C(F)(F)F)c1`: the Potency result in experiment [1], in experiment [2], in experiment [3], in [15], in [6] and in experiment [7] was “inactive” in each case. For the same compound, the Potency result in experiment [12] and in experiment [18] was “inactive” each time.

In the case of `c1ccc(C2CC2)c(OCC2=NCCN2)c1`, the Potency entry in experiment [1], in [2], in experiment [19], in [15], in [4] and in experiment [5] was “inactive” each time. For the same compound, the Potency result in experiment [6], in experiment [7], in [8], in experiment [9], in experiment [16] and in experiment [11] was “inactive” throughout. Also, the Potency entry in experiment [17], in experiment [13] and in experiment [14] was “inactive” throughout. For the same compound, in experiment [18], the Potency was 8.41 µM (active).

For `NC1CCC(CC2CCC(N)CC2)CC1` (centres undefined), the Potency is 23.9 µM (active) in experiment [1] and 19.2 µM (active) in [10]. The Potency result in [2], in experiment [19], in [15], in [4], in experiment [5] and in experiment [6] was “inactive” in each case. Moreover, the Potency result in [7], in experiment [8], in experiment [9], in experiment [16], in [11] and in experiment [17] was “inactive” throughout. Further, the Potency result in experiment [20], in experiment [14] and in experiment [18] was “inactive” each time.

Regarding `C[C@]12CC[C@H]3[C@@H](CCC4=CC(=O)CC[C@@H]43)[C@@H]1CC[C@@H]2OC(=O)CCc1ccccc1`, the Potency result in experiment [1], in experiment [2], in [19], in experiment [15], in experiment [4] and in experiment [5] was “inactive” in each case. Further, the Potency result in experiment [6], in experiment [7], in experiment [8], in experiment [9], in [16] and in experiment [10] was “inactive” in each case. Further, the Potency result in experiment [17], in [20], in experiment [13], in experiment [14] and in [18] was “inactive” throughout. For the same compound, the Potency in experiment [11] was 2.31 µM (active).

Consider `COc1ccc2[nH]cc(CCN(C(C)C)C(C)C)c2c1`, for which the Potency result in experiment [1], in [2], in [19], in experiment [15], in experiment [4] and in [5] was “inactive” in each case. Further, the Potency entry in [6], in [7], in experiment [9], in experiment [11], in [17] and in [20] was “inactive” each time. Moreover, the Potency entry in experiment [13] and in experiment [18] was “inactive” each time.
